TEAD-YAP block: TEAD-YAP interaction inhibition, primary screen, TEAD-YAP interaction inhibitor project, luminescence, HEK-TIYL cells; TEAD-Gal4/YAP UAS-luciferase luminescence; inhibition, % at 9.12 µM; 640,000 tested, 1.4% active; in the data active = inhibition above about 32%;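 also: 0% = median of test compound wells and 100% = reference inhibitor wells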
FBW7 act: FBW7 E3 ligase activators, primary screen, biochemical, AlphaScreen, human; normalized activity (activation), % at 26.1 µM; 650,000 tested, 0.13% active; AlphaScreen FBW7–phospho-cyclin E peptide binding, activator screen; F-box/WD repeat-containing protein 7 (Homo sapiens), Q969H0; in the data active = normalized activity above about 1.9%;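 also: purified mutant Fbw7 with reduced substrate affinity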
GPR151 activ: activators of human GPR151, primary screen, cell-based, PathHunter beta-arrestin, luminescence; PathHunter beta-arrestin GPR151 cells; 650,000 tested, 1% active; G-protein coupled receptor 151 (Homo sapiens), Q8TDV0; activation, % at 11.2 µM; in the data active = activation above about 4.9%;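 also: 0% = median of compound wells and 100% = cells with positive control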
Target sequence (Q8TDV0 whole entry, looked up): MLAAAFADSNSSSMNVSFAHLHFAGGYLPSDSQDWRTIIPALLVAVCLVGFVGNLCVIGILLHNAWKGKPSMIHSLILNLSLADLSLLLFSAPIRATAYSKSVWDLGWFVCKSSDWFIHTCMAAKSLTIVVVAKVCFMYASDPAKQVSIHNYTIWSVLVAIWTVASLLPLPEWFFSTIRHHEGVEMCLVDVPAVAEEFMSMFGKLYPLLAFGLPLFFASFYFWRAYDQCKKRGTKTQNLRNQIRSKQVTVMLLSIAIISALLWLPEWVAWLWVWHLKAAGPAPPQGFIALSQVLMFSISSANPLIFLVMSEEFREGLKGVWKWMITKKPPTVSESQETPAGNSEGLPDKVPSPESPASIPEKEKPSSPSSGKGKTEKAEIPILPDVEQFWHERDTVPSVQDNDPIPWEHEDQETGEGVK
MITF inh: MITF inhibitors, primary screen, biochemical, AlphaScreen, human. Microphthalmia-associated transcription factor (Homo sapiens), O75030. 650,000 tested, 0.91% active. inhibition, % at 2.6 µM. AlphaScreen MITF homodimerization, bead proximity signal; in the data active = inhibition above about 50%;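 also: 0% = vehicle wells with protein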
Active calls of the source: *. Shown are actives, neighbours in structure and some others; about 3.4% of the full set was active somewhere.

O=C(c1ccc(-c2nnc(-c3ccccc3)o2)cc1)N1CCCCC1 was read as TEAD-YAP block 51*, FBW7 act 0, GPR151 activ -10 and MITF inh -4.
Screening COc1cccc(Cn2ccn(Cc3ccccc3)c(=O)c2=O)c1 returned TEAD-YAP block -4, FBW7 act 1, GPR151 activ 1 and MITF inh 13.
O=C(NC1CCN(S(=O)(=O)c2ccc(F)cc2)CC1)c1ccco1 was read as TEAD-YAP block -1, FBW7 act 0, GPR151 activ 0 and MITF inh -12.
Screening O=C(Nc1ccc(-c2ccc(NC(=O)c3ccc(Cl)cc3)cc2)cc1)c1ccc(Cl)cc1 returned TEAD-YAP block -12, FBW7 act 39*, GPR151 activ 2 and MITF inh -6.
COC(CNc1cc(-c2ccccn2)nc(-c2ccccc2)n1)OC was read as TEAD-YAP block 22, FBW7 act 0, GPR151 activ 0 and MITF inh -2.
For O=C1CCCC(O)=C1N=Nc1ccc(C(=O)O)cc1 the results were TEAD-YAP block -7, FBW7 act 0, GPR151 activ -2 and MITF inh 66*.
`CCN1/C(=C/c2ccc3cc(C)ccc3[n+]2C)C=Cc2cc(C)ccc21` gave TEAD-YAP block 83*, FBW7 act -1, GPR151 activ -1 and MITF inh 47.
For Cc1ccc(NC(=O)CN(C)S(=O)(=O)c2ccc3c(c2)c(=O)n(C)c(=O)n3C)cc1F the results were TEAD-YAP block -5, FBW7 act 0, GPR151 activ 1 and MITF inh 0.
For CCCn1c2c(c(=O)n(C)c1=O)C(c1cccc(OC)c1OC)C1=C(COC1=O)N2 (configuration not stated) the results were TEAD-YAP block 0, FBW7 act 0, GPR151 activ -1 and MITF inh 15.
`COc1ccc(C(=CCl)c2ccc(OC)cc2)cc1` gave TEAD-YAP block 42*, FBW7 act 0, GPR151 activ 2 and MITF inh -9.
CCc1nn2cc(-c3ccc(F)cc3)nc2s1 was read as TEAD-YAP block 40*, FBW7 act 0, GPR151 activ -10 and MITF inh 9.
For CCOC(=O)c1cc(CC)sc1NC(=O)c1cc(-c2ccc(CC(C)C)cc2)nc2ccccc12 the results were TEAD-YAP block 3, FBW7 act 1, GPR151 activ 0 and MITF inh 11.
Screening Oc1ccc(-c2noc(-c3ccc(F)cc3)n2)cc1 returned TEAD-YAP block 65*, FBW7 act 0, GPR151 activ -9 and MITF inh -1.
COc1cccc2cc(-c3csc(N)n3)c(=O)oc12 was read as TEAD-YAP block 49*, FBW7 act 0, GPR151 activ -9 and MITF inh 0.
Screening O=C(/C=C/c1ccc(Cl)cc1)Nc1nnc(C(F)(F)F)s1 returned TEAD-YAP block -6, FBW7 act 0, GPR151 activ 1 and MITF inh -3.
`Oc1ccc(/C=N/Nc2ccc3ccccc3n2)c(O)c1O` gave TEAD-YAP block -30, FBW7 act -1, GPR151 activ -1 and MITF inh 21.
Screening CC(=O)Nc1ncc(Cc2cc(Cl)ccc2Cl)s1 returned TEAD-YAP block 19, FBW7 act 0, GPR151 activ 2 and MITF inh 3.
`COc1ccc(C2=N/C(=C/c3ccc(C(C)C)cc3)C(=O)O2)cc1OC` gave TEAD-YAP block 8, FBW7 act 1, GPR151 activ -1 and MITF inh 7.
For COc1ccc(C2CC(=O)C3=C(C2)NC(C)=C(C(=O)OC(C)C)C3c2cccc([N+](=O)[O-])c2)cc1OC (configuration not stated) the results were TEAD-YAP block 39*, FBW7 act 0, GPR151 activ -1 and MITF inh -10.
`CC1(C)c2ssc(=S)c2-c2ccccc2N1C(=O)c1ccccc1` gave TEAD-YAP block 57*, FBW7 act -1, GPR151 activ 4 and MITF inh 17.
Cc1csc2ncc(C(=O)Nc3ccccc3C#N)c(=O)n12 was read as TEAD-YAP block -10, FBW7 act 0, GPR151 activ -1 and MITF inh -2.
OCCNc1nc(-c2csc3ccccc23)nc2c1ncn2-c1ccsc1 was read as TEAD-YAP block 44*, FBW7 act 0, GPR151 activ 0 and MITF inh 7.
Screening O=C1NC(=O)N(c2ccc(F)cc2)C(=O)/C1=C\c1ccc(SCc2ccco2)o1 returned TEAD-YAP block 12, FBW7 act -1, GPR151 activ 1 and MITF inh 87*.
Cc1ccc(-c2cn3c(n2)sc2cc(C)ccc23)cc1 was read as TEAD-YAP block 78*, FBW7 act 1, GPR151 activ -4 and MITF inh -5.
Screening O=C(NNC(=O)c1cc2cc(Br)ccc2oc1=O)c1ccc(O)cc1O returned TEAD-YAP block 34*, FBW7 act 0, GPR151 activ 0 and MITF inh 30.
`Cc1cc(Nc2ccc(Cl)cc2)nc(-n2nc(C)cc2C)n1` gave TEAD-YAP block 47*, FBW7 act 0, GPR151 activ 1 and MITF inh 4.
For COc1cccc(/C=C2/N=C(c3ccc(Cl)c([N+](=O)[O-])c3)OC2=O)c1OC the results were TEAD-YAP block -11, FBW7 act 0, GPR151 activ 0 and MITF inh 5.
`CCCCCOc1ccc(N/C(N)=N/c2nc(C)cc(C)n2)cc1` gave TEAD-YAP block 37*, FBW7 act 0, GPR151 activ 1 and MITF inh -2.
For CN(C(=O)COC(=O)C1(c2ccccc2F)CCCC1)C1CCS(=O)(=O)C1 (configuration not stated) the results were TEAD-YAP block -4, FBW7 act 0, GPR151 activ 0 and MITF inh 2.
CCOC(=O)c1ccc(Nc2cc(C)nc3c(C)cc(C)cc23)cc1 was read as TEAD-YAP block 47*, FBW7 act 0, GPR151 activ -1 and MITF inh 1.
COc1cccc(NC(=O)c2ccc(C)cc2)c1 was read as TEAD-YAP block 62*, FBW7 act 0, GPR151 activ -10 and MITF inh 6.
`O=C(Cn1ccc(=NCc2ccccc2)cc1)c1ccc(Cl)cc1` gave TEAD-YAP block 22, FBW7 act 0, GPR151 activ 0 and MITF inh -2.
CC(=O)Nc1ccc(Nc2nc(-c3ccc(C(=O)NC4CC4)cc3)nc3c2ncn3-c2ccccc2)cc1 was read as TEAD-YAP block 48*, FBW7 act 0, GPR151 activ 2 and MITF inh 1.
Screening Cc1cc([N+](=O)[O-])ccc1-c1ccc(/C=C2/C(=O)NC(=O)N(Cc3ccco3)C2=O)o1 returned TEAD-YAP block -3, FBW7 act 0, GPR151 activ -2 and MITF inh 68*.
Screening NC(=O)c1ccc(-c2nc(NCc3cccnc3)c3ncn(Cc4ccc(C(F)(F)F)cc4)c3n2)cc1 returned TEAD-YAP block 46*, FBW7 act 1, GPR151 activ -1 and MITF inh -4.
Screening COc1ccc(-c2noc(CCC(=O)Nc3ccc(C)cc3)n2)cc1 returned TEAD-YAP block -12, FBW7 act 0, GPR151 activ 2 and MITF inh -2.

Source: PubChem
